The panel holds about 83,000 compounds, 20% with a hit somewhere; the sample as a whole holds those more often.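 Note: values are percent growth. 100 is the growth of untreated cells, values between 100 and 0 indicate rising inhibition; between -100 and 0 indicates cell death.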 Calls of active or inactive are those of the source. The calls were made as follows: active = growth percent below 10; inactive = the rest.
What was measured:
Experiment in all cases: NCI-60 one-dose screen, 48 h (100 = growth as untreated, 0 = no growth, -100 = all killed)
Conditions in all cases: 10 µM unless noted
DU-145 prostate = tested on: DU-145 prostate
K-562 leukemia = tested on: K-562 leukemia
MALME-3M melanoma = tested on: MALME-3M melanoma
MDA-MB-231 breast = tested on: MDA-MB-231 breast
RXF 393 renal = tested on: RXF 393 renal
SF-268 CNS = tested on: SF-268 CNS
SF-295 CNS = tested on: SF-295 CNS
SF-539 CNS = tested on: SF-539 CNS
UACC-257 melanoma = tested on: UACC-257 melanoma
M14 melanoma = tested on: M14 melanoma
HCT-15 colon = tested on: HCT-15 colon
HT29 colon = tested on: HT29 colon
SNB-75 CNS = tested on: SNB-75 CNS
SNB-19 CNS = tested on: SNB-19 CNS
U251 CNS = tested on: U251 CNS
PC-3 prostate = tested on: PC-3 prostate
SK-MEL-5 melanoma = tested on: SK-MEL-5 melanoma
UACC-62 melanoma = tested on: UACC-62 melanoma
LOX IMVI melanoma = tested on: LOX IMVI melanoma
SK-MEL-28 melanoma = tested on: SK-MEL-28 melanoma

Measured: growth

CN1CCC(c2c[nH]c3ccccc23)C1 (stereo unspecified)
inactive: DU-145 prostate 110% | K-562 leukemia 109% | MALME-3M melanoma 112% | MDA-MB-231 breast 103% | RXF 393 renal 128% | SF-268 CNS 111% | SF-295 CNS 105% | SF-539 CNS 127% | UACC-257 melanoma 55.5% | M14 melanoma 93% | HCT-15 colon 102% | HT29 colon 100% | SNB-75 CNS 95.5% | SNB-19 CNS 95.2% | U251 CNS 98.2% | PC-3 prostate 112% | SK-MEL-5 melanoma 130% | UACC-62 melanoma 107% | LOX IMVI melanoma 88.2%

COc1cc(C=Nc2cccc(C(=O)O)c2)ccc1N(CCCl)CCCl
inactive: DU-145 prostate 111% | K-562 leukemia 101% | MALME-3M melanoma 84.4% | MDA-MB-231 breast 106% | RXF 393 renal 99.4% | SF-268 CNS 113% | SF-295 CNS 98.3% | SF-539 CNS 102% | UACC-257 melanoma 85.1% | M14 melanoma 104% | HCT-15 colon 97.8% | HT29 colon 98.1% | SNB-75 CNS 101% | SNB-19 CNS 102% | U251 CNS 100% | PC-3 prostate 101% | SK-MEL-5 melanoma 98.7% | UACC-62 melanoma 96.7% | LOX IMVI melanoma 101% | SK-MEL-28 melanoma 103%

CC1[C@H](C)OC(=O)CC(O)CC(O)CC(O)CCC(O)C(O)C[C@]2(O)CC(O)C(C(=O)O)C(CC(OC3O[C@H](C)[C@@H](O)[C@H](N)[C@@H]3O)/C=C/C=C/C=C/C=C/CC/C=C/C=C/[C@H](C)[C@H]1O)O2 (stereo partly specified)
inactive: DU-145 prostate 96.7% | K-562 leukemia 111% | MALME-3M melanoma 99.3% | MDA-MB-231 breast 92.9% | RXF 393 renal 107% | SF-268 CNS 109% | SF-295 CNS 102% | SF-539 CNS 96.1% | UACC-257 melanoma 101% | M14 melanoma 98.6% | HCT-15 colon 109% | HT29 colon 107% | SNB-75 CNS 103% | SNB-19 CNS 109% | U251 CNS 92.4% | PC-3 prostate 98.7% | SK-MEL-5 melanoma 97.2% | UACC-62 melanoma 109% | LOX IMVI melanoma 89.7%

CC(=O)OC[C@]1(C)C=C2C(=O)[C@](C)(O)C3(CC3)C(C)=C2[C@H]1O
active: DU-145 prostate -19.4% | MALME-3M melanoma -78.8% | MDA-MB-231 breast -28.1% | RXF 393 renal -79.4% | SF-268 CNS -8.2% | SF-295 CNS -19.3% | SF-539 CNS -68.9% | UACC-257 melanoma -28.9% | M14 melanoma -66.9% | HCT-15 colon -8.75% | HT29 colon -12% | SNB-75 CNS -91.5% | SNB-19 CNS -16.5% | U251 CNS 1.39% | PC-3 prostate -15.6% | SK-MEL-5 melanoma -62% | UACC-62 melanoma -84.4% | LOX IMVI melanoma -30.3%
inactive: K-562 leukemia 27.2%

COc1cc(C=Nc2cccc(Br)c2)ccc1N(CCCl)CCCl
inactive: DU-145 prostate 87.6% | K-562 leukemia 88.4% | MALME-3M melanoma 128% | MDA-MB-231 breast 91.2% | SF-268 CNS 80.3% | SF-295 CNS 44.4% | SF-539 CNS 67.9% | UACC-257 melanoma 96.6% | M14 melanoma 94% | HCT-15 colon 82.4% | HT29 colon 63.4% | SNB-75 CNS 69.1% | SNB-19 CNS 91.9% | U251 CNS 73% | PC-3 prostate 68.4% | SK-MEL-5 melanoma 86% | UACC-62 melanoma 76.1% | LOX IMVI melanoma 68.7%
active: RXF 393 renal 2.86%

COc1ccc(-n2c(C)nc3cc(OC)c(OC)cc3c2=O)cc1OC
inactive: DU-145 prostate 105% | K-562 leukemia 104% | MALME-3M melanoma 62.3% | MDA-MB-231 breast 116% | RXF 393 renal 118% | SF-268 CNS 97.2% | SF-295 CNS 100% | SF-539 CNS 96.2% | UACC-257 melanoma 102% | M14 melanoma 106% | HCT-15 colon 111% | HT29 colon 106% | SNB-75 CNS 92.2% | SNB-19 CNS 102% | U251 CNS 94.4% | PC-3 prostate 101% | SK-MEL-5 melanoma 104% | UACC-62 melanoma 104% | LOX IMVI melanoma 101% | SK-MEL-28 melanoma 109%

CC(=O)C(c1c(O)c2ccccc2oc1=O)c1cc(=O)oc2c1ccc1ccccc12 (stereo unspecified)
inactive: DU-145 prostate 115% | K-562 leukemia 96.7% | MALME-3M melanoma 98.7% | MDA-MB-231 breast 89.8% | RXF 393 renal 97% | SF-268 CNS 103% | SF-295 CNS 96.3% | SF-539 CNS 92.7% | UACC-257 melanoma 102% | M14 melanoma 102% | HCT-15 colon 101% | HT29 colon 109% | SNB-75 CNS 67.8% | SNB-19 CNS 90.7% | U251 CNS 91.5% | PC-3 prostate 85.7% | SK-MEL-5 melanoma 96.5% | UACC-62 melanoma 91.1% | LOX IMVI melanoma 96.6% | SK-MEL-28 melanoma 110%

Cc1cc(C)cc(Nc2nc3c(s2)CC[C@@]2(C)C3=CC[C@@H]3[C@@H]2CC[C@]2(C)C(=O)CC[C@@H]32)c1
inactive: DU-145 prostate 41.2% | K-562 leukemia 17.1% | MALME-3M melanoma 79.6% | MDA-MB-231 breast 77.5% | SF-268 CNS 67.4% | SF-295 CNS 42.9% | SF-539 CNS 23% | UACC-257 melanoma 87.9% | M14 melanoma 83.4% | HCT-15 colon 19.1% | HT29 colon 12.3% | SNB-75 CNS 70.5% | SNB-19 CNS 60.1% | U251 CNS 46.6% | PC-3 prostate 33.1% | SK-MEL-5 melanoma 91.6% | UACC-62 melanoma 52.9% | SK-MEL-28 melanoma 59.1%
active: RXF 393 renal -7.45% | LOX IMVI melanoma 4.43%
